The source of these data is PubChem BioAssay AID1376 (SRMLSC, 2008).

Out of some 220,000 compounds screened, about 530 (0.24%) were called active. Rule as the data show it: active = inhibition above about 13%; inconclusive = no clear call, values can overlap the other calls; inactive = below that. The entries come from a sample that favours actives as a whole. Measured potencies and affinities stand elsewhere.

The target in the assay is Bifunctional protein GlmU (Mycobacterium tuberculosis (strain ATCC 25618 / H37Rv)) (UniProt P9WMN3). As to the kind of experiment: inhibition of mycobacterial GlmU enzyme – biochemical, glucosamine-1-phosphate acetyltransferase (AID 1376).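 Also: 0% = complete reaction with vehicle and 100% = reaction without substrate.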 Conditions: M. tuberculosis GlmU acetyltransferase enzyme assay; hits give high values;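 tested at 30 µM in the primary screen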.
Chain of Bifunctional protein GlmU (Mycobacterium tuberculosis (strain ATCC 25618 / H37Rv)) (P9WMN3 whole entry, looked up): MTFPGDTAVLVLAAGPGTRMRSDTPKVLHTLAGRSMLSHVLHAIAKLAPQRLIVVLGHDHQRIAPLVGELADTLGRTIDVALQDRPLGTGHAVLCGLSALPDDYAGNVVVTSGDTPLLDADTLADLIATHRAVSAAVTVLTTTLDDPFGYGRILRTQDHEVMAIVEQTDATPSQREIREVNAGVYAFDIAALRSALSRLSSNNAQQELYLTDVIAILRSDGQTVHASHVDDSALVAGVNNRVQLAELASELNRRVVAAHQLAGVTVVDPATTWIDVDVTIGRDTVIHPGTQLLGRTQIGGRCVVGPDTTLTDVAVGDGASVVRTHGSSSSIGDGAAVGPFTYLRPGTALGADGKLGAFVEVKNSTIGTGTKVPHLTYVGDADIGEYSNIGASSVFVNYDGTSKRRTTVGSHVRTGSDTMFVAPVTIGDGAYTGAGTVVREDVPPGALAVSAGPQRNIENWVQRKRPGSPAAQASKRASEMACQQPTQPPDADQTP
With `Cc1cc(C)cc(NC(=O)C2CCCC2)c1`, the inhibition (usually the relative decrease from the control value, in per cent) is 9.85% (inactive).
The figure for `Cc1cccc(N=C2NC(=O)/C(=C/C=C/c3ccco3)S2)c1C` is -4.23% (inactive).
As for `OC(CNCc1ccc2c(c1)OCO2)COc1ccc(F)cc1` (stereo not drawn), the inhibition was -6.96% (inactive).
The figure for `Cc1ccc2cc(CN(CCCN3CCOCC3)C(c3nnnn3Cc3ccco3)C(C)C)c(=O)[nH]c2c1C` (stereo not drawn) is -1.48% (inactive); for `O=C(NCc1ccccc1)c1c(O)c2cccc3c2n(c1=O)CCC3` it is -6.36% (inactive); for `O=c1c2c([nH]c3ccccc13)CCCC2` it is 1.46% (inactive).
In the case of `O=C(O)c1ccc(N/N=C/C2=Cc3ccccc3OC2)cc1` it was 14.4% (active); in that of `N#Cc1c(Nc2ccccc2)s[nH]c1=O`, 14.2% (active).
In the case of `O=C(O)CN1C(=O)/C(=C/c2ccc(SCc3ccccc3)o2)SC1=S` it was 18.9% (inactive).
Regarding `O=C1c2ccccc2S(=O)(=O)c2cc(C(=O)N3CCN(C(=O)c4ccccc4)CC3)ccc21`, the inhibition is -2.8% (inactive).
Regarding `CC(CCc1ccccc1)NC(=O)c1cccc([N+](=O)[O-])c1` (stereo not drawn), the inhibition was 13.1% (active).
The figure for `N#CCC(=O)N/N=C/c1cccc(Oc2ccccc2)c1` is 5.36% (inactive); for `Cc1cc(NC(=O)c2cc(-c3ccc(C)s3)nc3ccccc23)no1` it is 2.43% (inactive).
The figure for `Cc1cc(=O)cc(C)n1-c1ccc(Cl)cc1` is 1.93% (inactive).
The figure for `O=c1c(Br)c(N2CCOCC2)cnn1-c1ccccc1` is -4.84% (inactive); for `O=C(CCC1CCCCC1)Nc1c2c(nn1-c1ccc(F)cc1)CS(=O)C2` (stereo not drawn) it is -0.99% (inactive).
`Cc1ccc(-n2nc3c(c2NC(=O)c2ccc4c(c2)OCO4)CSC3)cc1`: the inhibition was -1.67% (inactive).
In the case of `COc1ccc(CCn2c(-c3cc([N+](=O)[O-])cc([N+](=O)[O-])c3)nc3nc4ccccc4nc32)cc1OC` it was 1.37% (inactive).
In the case of `COc1ccc(NCN2C(=O)C3C4C=CC(C4)C3C2=O)cc1` (stereo not drawn) it was 0.26% (inactive).
In the case of `CCCCNC(=O)CNC(=S)N(Cc1ccccc1)Cc1cccs1` it was 4.12% (inactive); in that of `O=C1CN(/N=C/c2ccc([N+](=O)[O-])o2)C(=O)N1`, 0.61% (inactive).
As to `C/C(Cl)=C/Cn1c(NCCCn2ccnc2)nc2c1c(=O)[nH]c(=O)n2C`, the inhibition was -3.26% (inactive).
In the case of `O=S(=O)(c1ccc(-c2nc3ccccc3s2)cc1)N1CCCC1` it was 2.5% (inactive); in that of `COC(=O)c1cnc(N2CCCN(S(=O)(=O)c3ccc(C(F)(F)F)cc3)CC2)nc1C(F)(F)F`, 1.89% (inactive).
The figure for `COc1ccc(C2(C)NC(=O)N(CC(=O)NCCC3=CCCCC3)C2=O)cc1OC` (stereo not drawn) is -7.87% (inactive).
In the case of `CN(C)c1ncc(S(=O)(=O)c2ccccc2)c(-c2ccccc2Cl)n1` it was 13.9% (active); in that of `O=c1oc2ccccc2c(Nc2ccccc2)c1[N+](=O)[O-]`, 0.42% (inactive); in that of `Cn1c(=O)c2c(ncn2CC(O)CNc2cccc(Cl)c2)n(C)c1=O` (stereo not drawn), -0.25% (inactive).
Consider `CCC(=O)N(Cc1cc2cc(C)c(C)cc2[nH]c1=O)C1CCCCC1`, for which the inhibition was -7.37% (inactive).
The figure for `OCCN1CCN(C(c2cccs2)c2ccc3cccnc3c2O)CC1` (stereo not drawn) is 17.8% (active); for `CN1CCN(C2=C(Cl)C(=O)N(Cc3ccccc3)C2=O)CC1` it is -1.86% (inactive); for `CCn1c(-c2ccccc2)ccc(C#N)c1=O` it is 14.1% (active).
The figure for `CCOC(=O)CNC(=O)CSc1nc2sc(C)c(C)c2c(=O)n1C` is 15% (active).
`Cc1noc(C)c1C(=O)N1CCc2ccccc21`: the inhibition was 12.9% (active).
As for `CC(=O)c1ccc(S(=O)(=O)N2CCNCC2)cc1`, the inhibition was 1.28% (inactive).
On to `CCOc1ncccc1C(=O)N1CCN(C(c2ccccc2)c2ccccc2)CC1`, for which the inhibition is 7.04% (inactive).
In the case of `O=C(CS(=O)(=O)Cc1ccccc1)Nc1ccccc1Cl` it was -1.63% (inactive); in that of `COC(=O)c1ccc(S(=O)(=O)N2CCCCCC2)n1C`, 12.8% (active).
In the case of `COCCCNC(=O)/C(C#N)=C/c1ccc(OCC(=O)O)c(OC)c1` it was 13.8% (active); in that of `COC(=O)CCN(C(=O)c1cccc([N+](=O)[O-])c1)c1ccccn1`, 2.81% (inactive).
For `O=C(N/N=C/C=C/c1ccco1)/C(=C/c1ccccc1)NC(=O)c1ccccc1`, the inhibition is 3.94% (inactive).
The figure for `CCOC(=O)C1=C(NC#N)OC(C)=C(C)C1c1ccc(O)cc1` (stereo not drawn) is -6.11% (inactive); for `CC(C)(CN1CCN(c2ccccc2)CC1)NS(=O)(=O)c1ccccc1` it is -4.3% (inactive); for `CCCC(c1nnnn1CC(=O)OCC)N(Cc1cc2ccc(C)cc2[nH]c1=O)C1CCCC1` (stereo not drawn) it is 7.33% (inactive).
Consider `O=C1CCN(Cc2ccccc2)S(=O)(=O)c2ccccc21`, for which the inhibition was 1.98% (inactive).
In the case of `COCCCNc1nc2nonc2nc1N1CCN(C2CCCC2)CC1`, the inhibition is -4.2% (inactive).
For the compound `CC(C)(C)P(=O)(N1CCOCC1)N1CCOCC1`, the inhibition is -0.04% (inactive).
The figure for `Oc1ccc(/C=N/N(Cc2ccccc2)c2ccccc2)c(O)c1O` is 13.5% (active); for `Cc1cc(-c2ccccc2C(=O)NCc2ccccc2)on1` it is 2.22% (inactive).
With `Cc1nc([N+](=O)[O-])cn1-c1nc2ccccn2c1[N+](=O)[O-]`, the inhibition is -6.37% (inactive).
The figure for `Oc1ccc(O)c(Cc2nc3ccccc3[nH]2)c1` is 14.4% (active).
The figure for `COc1ccc(NC(=O)/C(Cl)=C(/Cl)S(=O)Cc2ccc(C)cc2)cn1` (stereo not drawn) is 7.38% (inactive); for `O=S1(=O)c2ccccc2N=NN1Cc1cc(Cl)cc(Cl)c1` it is 3.2% (inactive).
In the case of `NNC(=O)COc1ccc(-c2n[nH]c(C(F)(F)F)c2-c2ccc(Br)cc2)c(O)c1` it was -2.65% (inactive).
For the compound `COc1ccc2nc(C)cc(SCC(=O)OC(C)C)c2c1`, the inhibition is -3.07% (inactive).
The figure for `Cc1nn(C(=O)Cn2ccc([N+](=O)[O-])n2)c(C)c1Br` is 17.6% (active); for `FC(F)Oc1ccc(NC(=S)NCCc2ccccn2)cc1` it is -3.82% (inactive).
The figure for `COc1ccc(-c2noc(C3CCCN(S(=O)(=O)c4cccc(Cl)c4C)C3)n2)cc1OC` (stereo not drawn) is 1.44% (inactive); for `COc1cccc(NC2=NC3(CCCCC3)N=C(N)N2)c1` it is 0.3% (inactive).
Turning to `Cc1ccccc1NS(=O)(=O)c1ccc2[nH]cc(C(=O)N(C)Cc3ccco3)c(=O)c2c1`, the inhibition was 29.4% (active).
The figure for `Cc1cc(C)n2nc(CC(=O)NCc3ccc(F)cc3)nc2n1` is 3.44% (inactive); for `CC1(C)C(=O)OC(c2ccccc2)C2(CCCC2)C1=O` (stereo not drawn) it is -6.73% (inactive).
In the case of `Cc1cc(NC(=O)CSc2nc(-c3ccccc3)c(C#N)c(=O)[nH]2)no1` it was 8.24% (inactive); in that of `COc1ccc(/C=N/NC(=O)CCC(=O)Nc2ccccc2)cc1OC`, -0.28% (inactive); in that of `CN(C)c1cc(Nc2ccc(O)cc2)c([N+](=O)[O-])c2nonc12`, 0.57% (inactive).
On to `COC(=O)Nc1ccc(S(=O)(=O)NCCCCCC(=O)O)cc1`, for which the inhibition was -5.41% (inactive).
The figure for `Cc1ccc(-c2nnn(CC(=O)N(Cc3ccco3)C(C(=O)NC(C)(C)C)c3cccs3)n2)o1` (stereo not drawn) is 1.32% (inactive); for `O=C1[C@H]2C(c3ccccc3)=NN(c3ccccc3)[C@H]2C(=O)N1c1ccccc1` it is 14.2% (active).
In the case of `N=C1/C(=C\c2ccc(-c3cc(Cl)cc(Cl)c3)o2)C(=O)N=C2SC=C(c3ccccc3)N12` it was -7.2% (inactive).
For `Cc1ccc(/C=C2\SC(=S)N(Cc3ccccc3)C2=O)o1`, the inhibition was -1.65% (inactive).
The figure for `O=C(Nc1ccc(Cl)cc1C(=O)O)c1ccc2c(c1)C(=O)N(Cc1ccco1)C2=O` is 13.9% (active); for `O=C(O)c1cccc(Cn2c(Cl)c(/C=N/NC(=O)c3ccccc3O)sc2=O)c1` it is 5.34% (inactive).
Take `Cn1c(SCC(=O)O)nnc1-c1ccc2ncccc2c1`: the inhibition was -1.41% (inactive).
The figure for `COc1ccc(C2CC(c3ccccc3)=NN2C(=O)c2cccs2)cc1` (stereo not drawn) is 0.55% (inactive); for `CCn1ncc(Br)c1C(=O)Nc1ccn(C23CC4CC(CC(C4)C2)C3)n1` it is -4.08% (inactive).
The figure for `Cc1ccc(S(=O)(=O)c2cc(O)ccc2O)cc1C` is 5.34% (inactive); for `COc1cccc(N=Nc2c(=O)[nH]n3c(=O)c4c([nH]c23)CCC4)c1` it is 5.17% (inactive).
In the case of `Cc1ccc(C(OCCN(C)C)c2cccc(C(F)(F)F)c2)cc1` (stereo not drawn) it was 2% (inactive); in that of `Cc1cc(N=NC(=O)c2ccccc2)ccc1O`, 1.4% (inactive).
On to `CC1=C(C#N)C(=O)NC(=O)/C1=C/c1ccc(-c2ccc(S(N)(=O)=O)cc2)o1`, for which the inhibition is 14.3% (active).
In the case of `O=C(Nc1ccccc1)c1ccc2nc(-c3ccco3)c(-c3ccco3)nc2c1` it was 2.41% (inactive).
The figure for `O=C(c1coc(=O)c(Br)c1)N1CCC(C(O)(c2ccccc2)c2ccccc2)CC1` is -1.06% (inactive); for `O=C(O)c1cccc(N/N=C/c2cccs2)c1` it is 4.35% (inactive); for `Cc1ccc(-c2csc3ncnc(OCC(=O)NC(=O)NCc4ccco4)c23)cc1` it is 2.74% (inactive).
In the case of `Brc1ccc(CSc2ccc3nnc(-c4ccccn4)n3n2)cc1` it was -0.66% (inactive).
As for `S=c1nc(C2CCCCC2)[nH]c2ccccc12`, the inhibition is -2.69% (inactive).
The figure for `N#CC1=C(N)N(c2ccccc2)C2=C(C(=O)CCC2)C1c1cccs1` (stereo not drawn) is 2.47% (inactive); for `COc1ccc(C(=O)Nc2cccc(OC)c2)cc1` it is 6.57% (inactive); for `Cc1ccc(NC(=O)CN2C(=O)N/C(=C/c3cc(C)n(-c4ccc(C(=O)O)cc4)c3C)C2=O)cc1` it is 8.1% (inactive).
The figure for `Cc1ccc(C(=O)O)cc1-c1ccc(C=C2C(=O)c3ccccc3C2=O)o1` is 11.7% (inactive); for `Cc1ccc(NC(=O)CN2C(=O)S/C(=C\c3ccc(-c4cccc(C(=O)O)c4C)o3)C2=O)cc1` it is 3.05% (inactive).
The figure for `Cc1cccc(N2CCN(C(=O)N3CCCCC3)CC2)c1C` is 4.08% (inactive); for `CC(C)CNC(CC(=O)Nc1cccc([N+](=O)[O-])c1)C(=O)O` (stereo not drawn) it is 0.89% (inactive).
Take `O=C(NCCCN1CCOCC1)c1sc2cc([N+](=O)[O-])ccc2c1Cl`: the inhibition is 12.9% (active).
In the case of `Cc1cc(C)n2nc(SCCOc3ccccc3)nc2n1` it was -0.25% (inactive); in that of `CC(=O)Nc1ccc(NC(=O)COC(=O)[C@@H](NC(=O)c2ccc(F)cc2)C(C)C)cc1`, -1.53% (inactive).
In the case of `CCOc1ccc(N2C(=O)C(Cl)=C(Nc3ccccc3O)C2=O)cc1` it was 7.85% (inactive).
The figure for `COC(=O)C(O)(NC(=O)OCc1ccccc1)C(F)(F)F` (stereo not drawn) is 13.5% (active); for `COc1ccc(CCNC(=O)COC(=O)CCC(=O)c2ccc(F)cc2)cc1` it is 1.09% (inactive).
Regarding `COc1ccc(OC)c(NC(=O)CCN2CCCCCC2)c1`, the inhibition is -10.2% (inactive).
On to `CCOC(=O)CSc1nc2ccccc2c(=O)n1CC1CCCC1`, for which the inhibition is -1.38% (inactive).
In the case of `CCOc1ccc(N2C(=O)C3C(c4ccccc4)=NN(c4ccccc4)C3C2=O)cc1` (stereo not drawn) it was 4.13% (inactive); in that of `O=C1c2cccc(Sc3ccccc3)c2C(=O)c2c(Sc3ccccc3)cccc21`, 14.2% (active).
